The list is not random: actives were taken first. Their share in the collection is about 22%.
E-sel TNF inh: TNF alpha driven E-selectin expression inhibition. HUVEC TNFa-induced E-selectin immunofluorescence, high content. inhibition, % at 2 µM. actives 0.71% (n = 120,000);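 active = inhibition above the batch mean plus 3 SD, and confirmed as a hit on visual image review, cut at about 43% in these data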;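 note: 0% = TNF-stimulated DMSO wells and 100% = unstimulated control wells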
CYP2C19 inhib: human CYP2C19 inhibition | P33261 | CYP2C19 Supersomes, luciferin-H EGE luminescence, 30 min | inhibition, % at 5 µM | actives 21% (n = 96,000) | AID 778;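 active = CYP2C19 inhibition above a set limit at 5 µM in the primary screen, cut at about 50% in these data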;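 note: plate controls were negative control wells for no effect and 2.5 mM tranylcypromine positive control for full effect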
cytoskel mod: modifiers of cytoskeleton assembly; HUVEC TNFa F-actin phalloidin imaging, high content; inhibition, % at 2 µM; actives 0.18% (n = 91,000);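 active = inhibition above the batch mean plus 3 SD and confirmed as a hit by visual image inspection, cut at about 30% in these data, passing the limit was not always enough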
CYP2C19 act: increases human CYP2C19 enzyme activity; 96,000 tested, under 10 active; activation factor at 5 µM; P33261; recombinant CYP2C19, luciferin-H EGE luminescence; stronger effect = higher value; 0 = fully inhibited enzyme, 1 = untreated enzyme;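 active = activation factor of at least 2 at 5 µM in the primary screen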;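 note: 0 = wells with 2.5 mM tranylcypromine and 1 = vehicle-only wells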
CYP2C9 act: CYP2C9 (human) activation. AID 1024. P11712. recombinant CYP2C9, luciferin-H conversion, luminescence; stronger effect = higher value; factor 1 = untreated enzyme, 0 = blocked. activation factor at 5 µM. actives 1.4% (n = 96,000);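 active = activation factor of 2 or more for CYP2C9 at a 5 µM dose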;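 note: 0 = sulfaphenazole-blocked wells and 1 = vehicle-only wells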
Target sequence (P11712 whole entry, looked up): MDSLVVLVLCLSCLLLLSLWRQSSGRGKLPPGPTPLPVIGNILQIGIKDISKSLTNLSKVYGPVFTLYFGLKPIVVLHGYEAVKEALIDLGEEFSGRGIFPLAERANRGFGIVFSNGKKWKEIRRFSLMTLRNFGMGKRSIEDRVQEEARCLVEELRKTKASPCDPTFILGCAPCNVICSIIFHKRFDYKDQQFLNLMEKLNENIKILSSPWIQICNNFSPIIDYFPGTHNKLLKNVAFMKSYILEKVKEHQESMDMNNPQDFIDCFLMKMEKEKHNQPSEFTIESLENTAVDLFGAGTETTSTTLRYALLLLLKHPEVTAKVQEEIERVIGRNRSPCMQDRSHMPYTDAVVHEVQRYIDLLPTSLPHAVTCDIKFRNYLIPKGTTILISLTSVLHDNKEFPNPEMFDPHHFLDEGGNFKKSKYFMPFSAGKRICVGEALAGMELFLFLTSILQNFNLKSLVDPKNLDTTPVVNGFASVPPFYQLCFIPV
CYP2C9 inh: inhibitors of human CYP2C9 | P11712 | CYP2C9 Supersomes, luciferin-H conversion, luminescence | inhibition, % at 5 µM | actives 20% (n = 96,000) | AID 777;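 active = blocking of liver enzyme CYP2C9 beyond about 50% at 5 µM, limit read from the data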
The depositor's hits bear a star; . = no result given.

SMILES	E-sel TNF inh	CYP2C19 inhib	cytoskel mod	CYP2C19 act	CYP2C9 act	CYP2C9 inh
CCN1C=C(Cc2ccccc2C)C2=C(C1)C(c1ccccc1C)C(C#N)=C(N)O2 (stereo not drawn)	24	85*	-11	0.1	0	99*
O=C1N=C(N2CCN(c3cccc4ccccc34)CC2)S/C1=C/c1cccs1	-13	54*	10	0.5	1.1	-6
C=CCNc1oc(COc2ccc(C)cc2)nc1C#N	29	65*	-14	0.3	0.7	27
Cc1ccc(C(=O)c2c(NC(=O)c3ccccc3C)sc(C)c2C)cc1	100*	30	10	0.7	0.2	78*
COc1cccc(C(=O)NNC(=O)c2sccc2-n2cccc2)c1	-52	.	.	.	.	.
COC1CCCCC1Nc1cc(C)ccc1C (stereo not drawn)	-29	44	-6	0.6	0.8	22
Nc1nc2ccccc2cc1S(=O)(=O)c1ccccc1	-7	.	.	.	.	.
O=c1[nH]c2ccccc2c(=O)n1Cc1ccccc1	13	37	19	0.6	1	-4
CCN(CC)S(=O)(=O)c1ccc(C(=O)N2CCCCC2)cc1	-8	18	-8	0.8	0.3	70*
Cc1ccc(CNCC2CCCO2)o1 (stereo not drawn)	8	-17	.	1.2	1.1	-6
CCOc1ccc(N(CC)C(=O)COc2cc(=O)n(CC)c3ccccc23)cc1	9	70*	-1	0.3	0.1	94*
O=C1C2ON(c3ccccc3)C(c3cccnc3)C2C(=O)N1Cc1ccccc1 (stereo not drawn)	29	100*	16	0	0.1	88*
Cc1cc(=O)n2c(C)n[nH]c2n1	1	-14	20	1.1	1.2	-22
COC(=O)c1ccccc1NC(=O)CN1CCN(C23CC4CC(CC(C4)C2)C3)CC1	-38	33	.	0.7	0.5	53*
O=C(NCc1ccco1)C(c1ccco1)N(C(=O)Cn1nnc2ccccc21)c1ccc2c(c1)CCC2 (stereo not drawn)	-16	.	-12	.	.	.
CN(C)c1nc(N)nc(CSc2nnnn2C)n1	7	-4	6	1	1.3	-26
CN(Cc1ccccc1)C(=O)COC(=O)c1cc(-c2ccc(Cl)s2)nc2ccccc12	8	56*	14	0.4	0.1	88*
O=C(CC(C(=O)N1CCc2ccccc21)n1ccnc1)NCc1cccnc1 (stereo not drawn)	7	.	5	.	.	.
COc1ccc(OC)c(NC(=O)c2cc(-c3cc(Cl)ccc3O)n[nH]2)c1	17	3	.	1	2.4*	-143
Fc1ccc(-c2n[nH]c(=S)n2/N=C/c2c[nH]c3ccccc23)cc1	61*	.	.	.	.	.
Nc1[nH]c(N=NC(=O)c2ccccc2O)c2ccccc12	19	.	.	.	.	.
CC(C)NC(=O)c1ccccc1NC(=O)C1CCCO1 (stereo not drawn)	0	4	14	1	0.7	26
CCN1CCN(C(=O)c2cc3sccc3n2CC(=O)c2ccccc2)CC1	-11	59*	-14	0.4	0.6	42
Cn1c(C(=O)N2CCN(c3ncccn3)CC2)cc2c(=O)n(C)c3ccccc3c21	-3	17	-2	0.8	0.1	93*
Cc1ccc(SCCCCN2CCNCC2)cc1	-19	.	.	.	.	.
SMILES	E-sel TNF inh	CYP2C19 inhib	cytoskel mod	CYP2C19 act	CYP2C9 act	CYP2C9 inh
O=C(NCCc1ccccc1)C1CCN(S(=O)(=O)c2ccccc2)CC1	-3	29	9	0.7	1.3	-25
CC(C)(C)OC(=O)N1CCC(C(=O)N2CCC[C@H]2C(=O)O)CC1	.	-2	.	1	1	-2
c1ccc(N2CCN(c3nnc(Cc4cccnc4)c4ccccc34)CC2)nc1	.	53*	-8	0.5	0.7	26
CCc1ccccc1NC(=O)Cn1nc(C(F)(F)F)cc1C1CC1	-15	83*	10	0.2	0.9	5
O=C(NCCN1CCOCC1)c1cc(Sc2ccccc2Cl)nc2ccccc12	-2	.	.	.	.	.
O=S(=O)(c1cc(Cl)ccc1Br)N1CCOCC1	2	39	-6	0.6	2.9*	-191
O=C(NC1CCCCC1)NC1CC2CCC(C1)N2C(=O)NC1CCCCC1 (stereo not drawn)	11	7	1	0.9	0.9	13
C=CCn1c(SCC(=O)Nc2ccc3c(c2)OCO3)nnc1-c1ccccc1OC	.	83*	-2	0.2	0.1	89*
O=C(CSc1nnnn1C1CCCC1)c1ccc2c(c1)OCCO2	-7	23	19	0.8	0.7	27
Cc1ccc(-c2nn(CC(=O)Nc3cccnc3)c(=O)c3ccccc23)cc1	8	16	12	0.8	0.2	81*
Cc1csc(NC(=O)CSc2ncn(-c3ccccc3)n2)n1	-22	19	5	0.8	0.8	20
O=C(Nc1ccccc1)C1=C(N2CCOCC2)/C(=C/c2cccnc2)CC1	10	87*	2	0.1	0.3	67*
Cc1cc(C(=O)N2CCC(Cc3ccccc3)CC2)ccc1[N+](=O)[O-]	-36	78*	-1	0.2	0.9	11
Cc1nc(N2CCOCC2)nc(OC(C)C)c1[N+](=O)[O-]	4	.	.	.	.	.
COc1cccc(C(c2nnnn2Cc2ccccc2)N2CCN(C(=O)c3ccco3)CC2)c1OC (stereo not drawn)	2	37	15	0.6	0.6	43
CCNC(=O)COc1ccc(S(=O)(=O)Nc2ccccc2)cc1	-2	39	6	0.6	0.4	62*
Cc1c(-n2cc(C(=O)c3ccccc3O)cc(C#N)c2=O)c(=O)n(-c2ccccc2)n1C	.	4	20	1	0.9	7
COc1cc(-c2nc(-c3ccccc3)c(-c3cccs3)[nH]2)cc(OC)c1O	2	61*	.	0.4	0.2	82*
Cc1ccc(NC2=NC(=S)N(CC#N)C23CCCCC3)cc1	14	.	8	.	.	.
Cc1ccc2cc(C(c3nnnn3CC3CCCO3)N3CCCC4(CCCCC4)C3)c(=O)[nH]c2c1 (stereo not drawn)	-7	.	-14	.	.	.
Brc1c(OCCOCCn2cncn2)ccc2ccccc12	.	99*	0	0	0.1	95*
CCc1ccc(C(C)NC(=O)/C(C#N)=C\c2cn[nH]c2-c2ccccc2)cc1 (stereo not drawn)	2	13	2	0.9	1	0
O=C(Nc1ccc(S(=O)(=O)Nc2nccc(C3Cc4ccccc4C(=O)O3)n2)cc1)c1ccccc1 (stereo not drawn)	-11	27	-5	0.7	0.7	34
COc1ccccc1N(C(=O)NCc1ccccc1)C1=NCC(C)S1 (stereo not drawn)	-9	47	5	0.5	0.4	57*
CSc1nsc(SC)c1C(=O)N1CCN(S(=O)(=O)c2ccc(C)cc2)C1C (stereo not drawn)	20	42	-10	0.6	0.3	74*
COc1ccc2cc(CN(CCc3ccccc3)Cc3nnnn3CC3CCCO3)c(=O)[nH]c2c1 (stereo not drawn)	.	44	29	0.6	0.4	63*
COc1cc(NC(=O)C2CCCN2S(=O)(=O)c2cccc3cccnc23)cc(OC)c1OC (stereo not drawn)	-7	-1	.	1	0.2	83*
O=C(CSc1nc2ccccc2n1CCc1ccccc1)NC1CCS(=O)(=O)C1 (stereo not drawn)	3	96*	2	0	0	99*

Source: PubChem
